From PubChem BioAssay (Tox21) come the findings set out here.

The structures appear in SMILES notation. Records with an inconclusive call do not appear. Some structures have more than one record in an assay (separate samples or runs), and their calls can disagree. The source made the active and inactive calls. The call rests on the fitted dose curve; in most records, active means well fitted cell-killing curve with a large enough effect in the repeat runs; inconclusive means weak or mixed curves, or effect the other way; inactive means flat fitted curve, though single readings scatter.
On the % scale 0 is the no-effect control and ±100 the full control effect; potency means the concentration at half of the fitted maximal effect.

This assay is described as follows: Nuclear factor erythroid 2-related factor 2/antioxidant responsive element (Nrf2/ARE) small molecule agonists: qHTS cell viability counter screen in human keratinocytes (AID 1919968). Further: nearly all actives have a fitted effect of over 55% in size. As to conditions: KeratinoSens HaCaT ARE cells viability, CellTiter-Fluor, 24 h; series mostly up to 92.4 µM; activity change, negative = cytotoxicity: at the top concentration. An excerpt: U.S. Tox21 Program National Center for Advancing Translational Sciences [NCATS] Division of Preclinical Innovation [DPI] U.S. Environmental Protection Agency [EPA] National Institutes of Environmental Health Sciences [NIEHS] National Toxicology Program [NTP] U.S. Food and Drug Administration [FDA] Tox21 Assay Overview: Oxidative stress has been implicated in the pathogenesis of a variety of diseases ranging from cancer to neurodegeneration. The antioxidant response element (ARE) signaling pathway plays an important role in the amelioration of oxidative stress. The KeratinoSens (Givaudan, Switzerland) is an in vitro test method which quantifies luciferase induction as a measure of activation of Keap1-Nrf2-antioxidationt/electrophile response element (ARE) dependant pathway in HaCaT human keratinocytes stably transfected with a selectable plasmid. The KeratinoSens assay is a cell-based assay with a reporter cell line to detect potential skin sensitizers by their ability to induce the Nrf2/ARE-response. The activation of the report gene under culture conditions can be detected by ONE-Glo Luciferase Assay System (Promega, Madison, WI). This cell line has been used to screen the Tox21 10K compound library to identify agonists that induce oxidative stress. The cytotoxicity of the Tox21 compound library against the KS-ARE cell line was tested in parallel by measuring the cell viability using CellTiter- Fluor assay system (Promega, Madison, WI) in the same wells.
Tox21 Assay Protocol Summary: HaCaT derived cell line KeratinoSens were dispensed at 1,500 cells/5uL/well in 1536-well white wall/solid bottom plates using a Multidrop Combi (ThermoFisher Scientific, Waltham, MA) dispenser. After the assay plates were incubated at 37 C/5% CO2 for 5 h, 23 nL of compounds dissolved in DMSO, positive controls or DMSO only was transferred to the assay plate by a pintool workstation (Kalypsys, San Diego, CA). The plates were incubated at 37 C/5% CO2 for 23 h, followed by addition of 1uL/well of CellTiter-Fluor reagent into the assay plates using a Flying Reagent Dispenser (Aurora Discovery, San Diego, CA) for cell viability readout that measures cytotoxicity. After 1 h incubation at 37 C/5% CO2 the fluorescence intensity was measured using a ViewLux (PerkinElmer, Shelton, CT) plate reader.
(qHTS replaces the single test concentration by a dilution series.)
On to `O=NN1CCCC1`, for which the Potency is 14.3 µM (active) and inactive.

On to `CCOC(=O)C(O)(c1ccc(Cl)cc1)c1ccc(Cl)cc1`, for which the Potency was 61.8 µM (active). For the molecule `Nc1ccccc1`, the Potency result is “inactive”.

`Nc1ccc(-c2ccccc2)cc1`: the Potency result is “inactive”. Still for that read-out and setting: the same measure for `CCCCCCCCCCCC[N+](C)(C)CCOc1ccccc1`: 27.3 µM (active). Same read-out and setting: next, `O=C1C=CC(=O)C=C1`: “inactive”. For the molecule `CC(=NC#N)N(C)Cc1ccc(Cl)nc1`, the “activity change, negative = cytotoxicity” value was 3.36% (inactive).

As for `CCCCOCCOC(C)=O`, the Potency result is “inactive”. The same measure, in the same setting: next, `Cn1c(-c2ccccc2)cc(-c2ccccc2)[n+]1C`: “inactive”. `C=C1CC[C@@]2(O)[C@H]3Cc4ccc(O)c5c4[C@@]2(CCN3CC2CC2)[C@H]1O5`: the “activity change, negative = cytotoxicity” value was -10.5% [at 42.5 µM] (inactive).

Consider `O=c1oc2ccccc2c(O)c1C(CC(O)c1ccc(-c2ccc(Br)cc2)cc1)c1ccccc1` (stereo not given), for which the “activity change, negative = cytotoxicity” value was -23.3% [at 42.5 µM] (inactive). With `CCCCCON=O`, the “activity change, negative = cytotoxicity” value is 5.1% (inactive). Regarding `CCc1cnc(C2=NC(C)(C(C)C)C(=O)N2)c(C(=O)O)c1` (stereo not given), the Potency entry was “inactive”. Still for that read-out and setting: the same measure for `CCCN(CCOc1c(Cl)cc(Cl)cc1Cl)C(=O)n1ccnc1`: “inactive”. Regarding `CN1CC[C@]23c4c5ccc(O)c4O[C@H]2[C@@H](O)CC[C@H]3[C@H]1C5`, the “activity change, negative = cytotoxicity” value was 2.25% (inactive). `Clc1ccc(C(c2ccc(Cl)cc2)C(Cl)Cl)cc1`: the Potency is 27.8 µM (active). Turning to `Nc1ccc2ccccc2c1`, the Potency entry was “inactive”. `CC(O)CCO` (stereo not given): the Potency entry is “inactive”. The same measure, in the same setting: the same measure for `C=CC(N)=O`: “inactive”. For `CCC(Br)(CC)C(=O)NC(N)=O`, the “activity change, negative = cytotoxicity” value was -0.716% (inactive). On the same count and under the same terms, the same measure for `Nc1ccc(Cl)cc1N`: 0.569% (inactive). `CCN(CC)c1ccccc1`: the Potency entry was “inactive”. With `O=C(Cl)CCl`, the “activity change, negative = cytotoxicity” value is 2.16% (inactive).

Turning to `ClCOCCl`, the “activity change, negative = cytotoxicity” value is -4.11% (inactive). On the same count and under the same terms, the same measure for `OCCSSCCO`: -8.81% (inactive). For the molecule `CC1(C)[C@H](C(=O)O[C@H](C#N)c2cccc(Oc3ccccc3)c2)[C@@H]1/C=C(\Cl)C(F)(F)F`, the “activity change, negative = cytotoxicity” value was 18% (inactive). As to `CCC[CH2][Sn]([Cl])([Cl])[Cl]`, the Potency entry is “inactive”. Turning to `N#Cc1ccccc1Cl`, the “activity change, negative = cytotoxicity” value is 3.05% (inactive).

As for `CCCCCCCCOC(=O)c1ccccc1C(=O)OCCCCCCCC`, the Potency result was “inactive”. Take `NC1(c2ccccc2)CCCCC1`: the “activity change, negative = cytotoxicity” value was -1.93% (inactive). Turning to `COc1ccc(CO)cc1`, the Potency entry was “inactive”. Consider `CC1(C)[C@H](C(=O)O[C@H](C#N)c2cccc(Oc3ccccc3)c2)[C@@H]1C=C(Br)Br`, for which the “activity change, negative = cytotoxicity” value is 9.64% (inactive). On to `CC(C)(C)C(O)(CCc1ccc(Cl)cc1)Cn1cncn1` (stereo not given), for which the Potency entry is “inactive”. On to `CC(COc1ccc(Oc2ccccc2)cc1)Oc1ccccn1` (stereo not given), for which the “activity change, negative = cytotoxicity” value is 2.18% (inactive). The same measure, in the same setting: next, `CC(C)c1ccc(O)cc1`: 4.63% (inactive). For the molecule `O=P1(NCCCl)OCCCN1CCCl` (stereo not given), the Potency entry is “inactive”. In the case of `N#Cc1ccc(O)cc1`, the “activity change, negative = cytotoxicity” value is 1.15% (inactive). Same read-out and setting: the same measure for `CCBr`: 1.94% (inactive); for `CC1=C2[C@H]3OC(=O)[C@@H](C)[C@@H]3CC[C@@]2(C)C=CC1=O`: 9.92% [at 42.5 µM] (inactive). As for `O=C(O)C(F)(F)C(F)(F)C(F)(F)C(F)(F)C(F)(F)C(F)(F)C(F)(F)F`, the Potency result was “inactive”.
